Columns and labels:
Details in all cases: concentration: 1 μM, replicates: in singlicate; n = 1
[1] = test system: T1, HASPIN
T1 construct: gene GSG2

[2] = test system: HCK
[3] = test system: HIPK1
[4] = test system: HIPK2
[5] = test system: HIPK3
[6] = test system: HIPK4
[7] = test system: HPK1
[8] = test system: HUNK
[9] = test system: ICK
[10] = test system: IGF1R
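Further: KINOMEscan kinase panel screen.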

SMILES	%Inh [1]	%Inh [2]	%Inh [3]	%Inh [4]	%Inh [5]	%Inh [6]	%Inh [7]	%Inh [8]	%Inh [9]	%Inh [10]
O=C(O)C(F)(F)F.O=c1[nH]ccc2nc(N[C@@H]3CCNC3)nc(Nc3cc(Cl)cc(Cl)c3)c12 [GSK2188764]	86%	0%	27%	6%	54%	0%	95.7%	0%	12%	0%
Cn1cc(-c2ccc3c(c2)CCN3C(=O)Cc2cc(F)cc(C(F)(F)F)c2)c2c(N)ncnc21 [GSK2635225]	9%	0%	16%	0%	17%	13%	31%	9%	0%	30%
CC(C)(C)c1ccc(C(=O)Nc2cn3cc(-n4ccnc4)ccc3n2)cc1	7%	18%	32%	28%	12%	21%	0%	0%	0%	0%
N#Cc1cnc2cc(-c3cnc(CNCCN4CCOCC4)s3)ccc2c1Nc1ccc(Oc2ccccc2)cc1 [GW664114]	0%	99%	0%	0%	17%	0%	89%	12%	0%	17%
O=C(O)C(F)(F)F.O=c1[nH]ccc2nc(N[C@@H]3CCNC3)nc(Nc3ccc4c(c3)S(=O)(=O)CC4)c12 [GSK2181306]	90%	59%	75%	84%	93.3%	56%	96.7%	0%	68%	19%
COc1ccc(C2=C(Nc3cccc(O)c3)C(=O)NC2=O)cc1 [SB-390766]	0%	41%	0%	2%	63%	93.5%	36%	0%	10%	0%
CC(C)NCC(Cc1ccccc1)NC(=O)c1cc(Br)c(-c2ccnc3[nH]ccc23)s1.Cl.Cl (centres unmarked) [GSK1383281]	89%	0%	30%	0%	35%	91.6%	44%	0%	11%	4%
O=C(Nc1c(F)cccc1F)c1cc(C(=O)c2ccccc2F)c[nH]1 [GSK1326180]	22%	0%	0%	44%	0%	0%	50%	24%	0%	18%
Cc1ccc(NC(=O)c2cccc(N3CCCCC3)c2)cc1-c1ccc(C(=O)NCC2CC2)cc1 [GSK1917008]	0%	0%	0%	0%	14%	17%	38%	0%	23%	9%
Cc1ccc(O)cc1Nc1ccnc2ccc(C(C)(C)C)cc12 [GW856805]	44%	93.8%	20%	0%	28%	0%	0%	0%	37%	0%
Cn1cc(-c2cnc(N)c3c(-c4ccc5c(c4)CCN5C(=O)Cc4ccccc4)csc23)cn1 [GSK2593074]	0%	86%	21%	0%	7%	0%	94%	0%	100%	0%
O=C(Nc1n[nH]c2nc(-c3ccccc3)ccc12)C1CC1 [SB-708999]	0%	7%	0%	29%	0%	8%	54%	0%	4%	6%
CN(c1ccc2c(c1)nc(NCc1ccccc1)n2C)c1ccnc(Nc2ccc(CS(C)(=O)=O)cc2)n1.Cl [GW811603]	3%	49%	41%	46%	0%	38%	72%	0%	29%	6%
Cc1cccc(Nc2nc(N[C@H]3CCCC[C@H]3N)ncc2C(N)=O)c1.Cl [GSK986310]	18%	0%	0%	0%	21%	0%	79%	0%	16%	0%
Cc1ccc(NC(=O)c2ccnc(N3CCCCC3)c2)cc1-c1ccc(C(=O)NCC2CC2)cc1 [GW775610]	0%	0%	11%	9%	0%	0%	24%	0%	25%	0%
CN(c1ccc(NC(=O)N2CCN(CCCN3CCOCC3)CC2)cc1)c1ccnc(Nc2ccc(CS(C)(=O)=O)cc2)n1.Cl [GW830899]	0%	12%	45%	0%	0%	20%	47%	0%	95.9%	1%
COC(=O)Nc1nc2ccc(Oc3ccc(NC(=O)Nc4cc(C(F)(F)F)ccc4F)cc3)cc2[nH]1.Cl [GW654607]	12%	51%	8%	0%	10%	92%	57%	8%	11%	2%

From paper PMC5540273 (PLoS ONE, 2017)
